Assay results from PubChem BioAssay AID449762 (Southern Research Specialized Biocontainment Screening …, 2010).
Out of some 330,000 compounds screened, about 1,900 (0.58%) were called active. Another 4% or so got no clear call; they are omitted. Rule as the data show it: inconclusive = inhibition above about 70% without an active follow-up result; inactive = below that. Only a sample is shown. Potency and affinity values are given separately.

Assay: M. tuberculosis growth inhibition, HTS (AID 449762);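 also: bacterial growth assessed after seven days of incubation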
Conditions: M. tuberculosis H37Rv growth inhibition, 7H9 media; at 25 µM; hits give high values

Compound	inhibition
CCOc1cc(Cl)c(NC(C)=O)cc1OCC	-1.54% (inactive)
CCOc1cc(NC(=S)Nc2ccc(Cl)cc2)c(OCC)cc1NC(C)=O	-3.61% (inactive)
CC(=O)c1cccc(NC(=O)C(C)OC(=O)c2ccc(Br)o2)c1 (stereo not given)	4.17% (inactive)
CCOC(=O)C1CCN(c2cc3c(cc2NC(=O)c2ccccc2)n(C)c(=O)n3C)CC1	-3.19% (inactive)
CCOC(=O)C1CCN(c2cc3c(cc2NC(=O)c2ccccc2F)n(C)c(=O)n3C)CC1	4.71% (inactive)
CCc1ccc(NC(=O)C2C3C=CC(C4CC34)C2C(=O)O)cc1 (stereo not given)	4.87% (inactive)
CCCCCCNC(=O)C(=O)NCCc1ccc(Cl)cc1	-8.55% (inactive)
CCCCCc1ccc(CC(=O)O)cc1	-9.58% (inactive)
NS(=O)(=O)c1cc(C(=O)OC2CCOC2=O)ccc1Cl (stereo not given)	-0.59% (inactive)
N/C(=N\OC(=O)c1ccc2c(c1)OCO2)c1ccc([N+](=O)[O-])cc1	0.35% (inactive)
CS(=O)(=O)O/N=C1\CCCCC1c1ccc([N+](=O)[O-])cc1[N+](=O)[O-] (stereo not given)	11.2% (inactive)
CCN(CC)CCNc1ncnc2c1sc1nc(N3CCOCC3)c3c(c12)CCCC3	13.5% (inactive)
COc1ncnc2c1sc1nc(-c3ccccc3)c3c(c12)CCCC3	2.95% (inactive)
Cc1nc(-c2c(C(=O)NNC(=O)Nc3c(C)cccc3C)noc2C)cs1	-5.09% (inactive)
COc1ccc(OC)c(C(=O)NC2CC(C)(C)Cc3c2cnn3-c2ccccc2)c1 (stereo not given)	12.2% (inactive)
CC(C)CC(=O)Nc1cccc(NC(=O)c2ccccc2Cl)c1	0.24% (inactive)
COc1ccc(CSc2nc3ccccc3c(=O)[nH]2)cc1F	2.06% (inactive)
Cn1cc(C=C2C(=O)NC(=O)NC2=O)c2ccccc21	-7.12% (inactive)
COc1ccc(N2C(=O)NC(=O)/C(=C\c3cn(C)c4ccccc34)C2=O)cc1	3.04% (inactive)
COC(=O)c1ccc(C(c2c(N)n(CC(C)C)c(=O)[nH]c2=O)N2CCN(c3ccccc3)CC2)cc1 (stereo not given)	7.1% (inactive)

Compound	inhibition
CCOC(=O)CC(=O)CSc1nnc2c(n1)[nH]c1ccccc12	7.32% (inactive)
COc1ccc(C2CC(c3c(Cl)cccc3Cl)n3nc(N)nc3N2)cc1 (stereo not given)	-4.95% (inactive)
Cc1cc(C)nc(NC(=S)NC(=O)c2ccccc2)n1	-0.74% (inactive)
CC1CCN(C(=O)C2CCC(CNc3c(N4CCCCC4)c(=O)c3=O)CC2)CC1 (stereo not given)	-6.49% (inactive)
O=C(C1CCC(CNc2c(N3CCCCC3)c(=O)c2=O)CC1)N1CCCC1 (stereo not given)	-1.43% (inactive)
CC(=O)NCC1CCCN(C(=O)c2ccc(OC3CCN(Cc4ccccn4)CC3)cc2)C1 (stereo not given)	8.85% (inactive)
CC(Oc1ccc2c3c(c(=O)oc2c1)CCC3)C(=O)NC1CCN(Cc2ccccc2)CC1 (stereo not given)	5.54% (inactive)
O=C(NCc1ccccc1Cl)c1ccc(S(=O)(=O)Nc2cccc(C(F)(F)F)c2)cc1	-11.7% (inactive)
S=C(NCc1cccnc1)Nc1ccc(Oc2ccccc2)cc1	4.52% (inactive)
c1ccc(-c2nc(N3CCCCC3)nc3ccccc23)cc1	36.9% (inactive)
Clc1ccc(-c2nc(N3CCCCC3)nc3ccccc23)cc1	8.31% (inactive)
COc1cc(OC)cc(C(=O)Nc2cccc(-c3ccc(N4CCOCC4)nn3)c2)c1	-3.98% (inactive)
COc1ccc(C(=O)NNC(=O)c2ccc(S(=O)(=O)N3CCOCC3)cc2)cc1	0.01% (inactive)
CCCN1C(=O)C2(SC(NC(C)=O)=NN2C(C)=O)c2cc(C)ccc21 (stereo not given)	-6.76% (inactive)
COc1ccc(OC)c(S(=O)(=O)N2CCN(C34CC5CC(CC(C5)C3)C4)CC2)c1	2.72% (inactive)
COc1cc(F)ccc1S(=O)(=O)N1CCN(C23CC4CC(CC(C4)C2)C3)CC1	9.71% (inactive)
Oc1[nH]c2ccc(Br)cc2c1N=NC(=S)N1CCOCC1	7.05% (inactive)
NC(=S)N=Nc1c(O)[nH]c2ccccc12	-9.66% (inactive)
CCc1ccc(NC(=O)c2cc(CC(C)C)on2)cc1	4.83% (inactive)
CCCc1cc(C(=O)Nc2ccc(C(C)=O)cc2)no1	29.9% (inactive)

Compound	inhibition
CCOc1ccc(C(=S)N2CCN(C)CC2)cc1	-1.09% (inactive)
CCc1nc(C)cn1S(=O)(=O)c1cc(Cl)c(OC)cc1Cl	-6.76% (inactive)
CCN(CC)C(=O)c1ccc2c(c1)N(Cc1ccccc1)C(=O)CS2=O (stereo not given)	0.11% (inactive)
Cc1ccc(C(=O)Nc2cccc(C(F)(F)F)c2)cc1NC(=O)c1nccn1C	-2.57% (inactive)
CC(=O)c1ccccc1NC(=O)COC(=O)CCC1CCCC1	9.67% (inactive)
O=C1/C(=C/c2cccnc2)CC/C1=C\c1cccnc1	-0.97% (inactive)
CC(C)/C=C1\CC/C(=C\c2cccnc2)C1=O	11% (inactive)
COc1cc(/C=C/C(=O)OC(C)C(=O)Nc2ccc(Cl)cn2)ccc1OC(F)F (stereo not given)	28.3% (inactive)
COc1ccc(Nc2nc(Cl)nc(NCc3ccco3)n2)c(OC)c1	-5.12% (inactive)
Cc1noc(NS(=O)(=O)c2ccc(NC(=O)/C=C/c3ccc(C(C)C)cc3)cc2)c1C	-12.3% (inactive)
CCN(CC)c1ccc(C=C2C(=O)N(C)C(=S)N(C)C2=O)o1	1.5% (inactive)
CC(C)N1C(=O)S/C(=C\c2ccc(-c3ccc(Cl)c(C(=O)O)c3)o2)C1=O	4.73% (inactive)
NC(=O)CN1CCCC1c1ccc2c(c1)OCCO2 (stereo not given)	-1.31% (inactive)
CC(=O)c1ccc(OCC(=O)N2CCCC2c2ccc3c(c2)OCCCO3)cc1 (stereo not given)	-12.4% (inactive)
CCc1nnc(NC(=O)CN2CCN(Cc3cccc(F)c3)CC2)s1	13.7% (inactive)
COc1ccc(NS(=O)(=O)c2cccc(C(=O)NCc3ccccn3)c2)cc1	-5.64% (inactive)
O=C(CCn1cnnn1)Nc1ccc(Cl)cc1Cl	-5.53% (inactive)
O=C(CN1CCCC1)Nc1ccc([N+](=O)[O-])cc1	4.32% (inactive)
O=C(CN1CCCCC1)Nc1nnc(-c2ccccc2)s1	5.25% (inactive)
O=C(OCC(=O)N1CCCC1)c1ccc(Cl)c([N+](=O)[O-])c1	-6.77% (inactive)
